Screening data as filed in PubChem.
FBW7 activator: activators of human E3 ligase FBW7; AID 1259310; AlphaScreen FBW7–phospho-cyclin E peptide binding, activator screen; normalized activity (activation), % at 26.1 µM; Q969H0; 0.13% of 650,000 active; in the data active = normalized activity above about 1.9%;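 also: purified mutant Fbw7 with reduced substrate affinity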
MITF inh: blocks human microphthalmia-associated transcription factor | 0.91% of 650,000 active | AlphaScreen MITF homodimerization, bead proximity signal | O75030 | AID 1259374 | inhibition, % at 2.6 µM; in the data active = inhibition above about 50%;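 also: 0% = vehicle wells with protein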
TEAD-YAP inh: TEAD-YAP interaction inhibition; inhibition, % at 9.12 µM; HEK-TIYL cells, TEAD-Gal4/YAP UAS-luciferase luminescence; 1.4% of 640,000 active; in the data active = inhibition above about 32%;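 also: 0% = median of test compound wells and 100% = reference inhibitor wells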
GPR151 activ: human GPR151 activation; Q8TDV0; PathHunter beta-arrestin GPR151 cells, luminescence; activation, % at 11.2 µM; 1% of 650,000 active; AID 1508602; in the data active = activation above about 4.9%;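 also: 0% = median of compound wells and 100% = cells with positive control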
Target sequence (Q8TDV0 whole entry, looked up): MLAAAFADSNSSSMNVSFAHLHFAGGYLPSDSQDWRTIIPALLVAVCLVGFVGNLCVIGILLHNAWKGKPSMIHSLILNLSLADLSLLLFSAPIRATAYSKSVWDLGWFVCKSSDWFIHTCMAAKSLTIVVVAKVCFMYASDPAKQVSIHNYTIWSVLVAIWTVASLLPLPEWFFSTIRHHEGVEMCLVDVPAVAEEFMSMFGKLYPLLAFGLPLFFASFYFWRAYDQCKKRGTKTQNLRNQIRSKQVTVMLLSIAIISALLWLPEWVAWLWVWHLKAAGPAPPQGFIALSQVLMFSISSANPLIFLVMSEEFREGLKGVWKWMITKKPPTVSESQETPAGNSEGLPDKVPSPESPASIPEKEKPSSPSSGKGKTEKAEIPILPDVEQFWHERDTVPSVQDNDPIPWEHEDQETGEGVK
Starred values were filed as active, the others as inactive. Hits are enriched below; roughly 3.5% of the tested compounds scored in any of these assays.

SMILES	FBW7 activator	MITF inh	TEAD-YAP inh	GPR151 activ
O=C(Nc1nnc(-c2ccc3c(c2)OCCO3)o1)c1ccccc1Br	0	21	68*	-1
CC1CCCN(C(=O)Nc2cccc3ccccc23)C1 (stereo unspecified)	0	8	5	1
CC(=O)Nc1ccc(C(=O)NCC(=O)OCc2ccc([N+](=O)[O-])cc2)cc1	0	6	9	3
Cc1cc(C)cc(-n2c(C)cc(/C=C3/C(=N)N4C=CSC4=NC3=O)c2C)c1	0	8	21	0
COC(=O)C1=CN(Cc2ccc(OC)c(OC)c2)C=C(C(=O)OC)C1c1ccc(OCc2ccccc2)c(OC)c1	0	-14	-19	1
CCCNC(=O)c1cc(N2CCN(Cc3ccc4c(c3)OCO4)CC2)nc2ccccc12	0	-4	-9	0
CNC(=O)c1ccccc1Nc1cc(NC(=O)Cc2ccc3c(c2)OCO3)ncc1C(F)(F)F	0	12	75*	0
Cc1nc(N)sc1N=Nc1cc(C(=O)O)cc(C(=O)O)c1	0	52*	-2	2
O=c1c(Cl)c(Cl)cnn1-c1ccc(Cl)c(C(F)(F)F)c1	0	4	86*	2
O=C(NCCCn1ccnc1)c1ccc2cncc(-c3cc4ccccc4o3)c2n1	0	-2	46*	-1
O=C(CSc1ccsc1[N+](=O)[O-])N1CCN(c2ncccn2)CC1	0	-2	-10	0
N#C/C(=C\c1cc(Cl)cc(Cl)c1OCc1ccc(Cl)cc1Cl)c1nn(CCO)c(N)c1C#N	0	1	5	-1
COc1ccc(S(=O)(=O)N2CCSC2c2cc(OC)c(OC)cc2OC)cc1 (stereo unspecified)	0	-3	43*	0
COc1ccc(N2CCn3c(SCc4cccc(C)c4)nnc32)cc1	1.9*	-4	8	-1
CCOc1ccc2nc(Nc3nc(O)c(C)c(=O)[nH]3)nc(C)c2c1	1	22	-6	3
CC(C)OC(=O)c1c(-c2ccc(Br)cc2)csc1NC(=O)C1C2CCC(C2)C1C(=O)O (stereo unspecified)	0	-4	-4	-2
COc1cc(Nc2nccn3c(-c4cccc(C(C)=O)c4)cnc23)cc(OC)c1OC	1	20	54*	0
c1ccc(OCCNc2ncnc3nc(-c4ccc(N5CCOCC5)nc4)[nH]c23)cc1	11*	-3	-19	-1
CN(C)S(=O)(=O)c1ccc(S(=O)(=O)NCc2ccncc2)cc1	0	-12	43*	1
O=C(COC(=O)c1ccc(N2C(=O)C3C4c5ccccc5C(c5ccccc54)C3C2=O)cc1)c1ccc([N+](=O)[O-])cc1 (stereo unspecified)	0	16	9	-2
COc1ccc(-c2ncc(C)c(NCc3cccc(C(F)(F)F)c3)n2)cc1	0	5	-4	2
c1ccc(-c2cnn3c(NCCc4cccnc4)ccnc23)cc1	0	-6	80*	-1
Clc1cccc(-n2ncnc2-c2ccc(Br)cc2)c1	0	-1	3	-1
COc1ccc(-c2nc(NCCN3CCOCC3)c3ncn(-c4ccsc4)c3n2)cn1	0	20	35*	-1
CCN(C1CCCCC1)S(=O)(=O)c1ccc(C(=O)Nc2ccc(F)cc2)cc1	0	-1	33*	1
SMILES	FBW7 activator	MITF inh	TEAD-YAP inh	GPR151 activ
O=C(Nc1ccccc1Cl)c1cc([N+](=O)[O-])ccc1Cl	0	4	36*	2
O=[N+]([O-])c1cccc(-c2nc(-c3ccccc3Cl)no2)c1	2.1*	6	-11	0
Cc1cccc(N2CCN(C(=O)c3ccccc3)CC2)c1C	0	24	14	1
COc1ccc(C(=O)Nn2c(SCC(=O)NC3CCCC3)nc3ccccc3c2=O)cc1	0	-1	79*	0
CCCc1cc(=O)[nH]c(Nc2cccc(F)c2)n1	0	-15	11	3
Nc1ncnc(N/N=C/c2ccc(O)cc2)c1[N+](=O)[O-]	0	-2	68*	-3
CCOc1ccc(NC(=O)CSc2nnnn2CC(=O)O)cc1 (tested in a mixture with another compound)	0	-17	-9	-1
Cc1ccc2[nH]c(=O)c(CN(CCO)C(=O)c3ccccc3F)cc2c1	0	-6	13	1
CCOC(=O)c1c(C)[nH]c(C(=O)CSc2nccn2C)c1C	0	-6	87*	-7
C=CCC(N)(CC=C)c1ccc(C)cc1	0	-8	-5	0
O=C(c1cnc(N2CCN(c3ncccn3)CC2)c2ccccc12)N1CCCC1	0	4	-8	-1
Cc1ccc(C(=O)c2cccc(N)c2)cc1C	1	8	57*	-1
COc1ccc(CN2CCN(S(=O)(=O)c3ccccc3[N+](=O)[O-])CC2)cc1	0	38	4	0
